{
  "source": "PubChem BioAssay (NCI)",
  "note": "About 83,000 compounds went through this panel and 20% of them were active in at least one assay; those are over-represented in the sample as a whole.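 For each line, cells grew in 96-well plates with the test compound present at a single concentration for 48 hours.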 The source made the active and inactive calls. Rule for the calls: active = growth percent below 10; inactive = the rest.",
  "data": [
    {"tested_on": "OVCAR-5 ovarian", "assay": "NCI-60 one-dose screen, 48 h (100 = growth as untreated, 0 = no growth, -100 = all killed)", "details": "10 µM unless noted", "values": [
      {"smiles": "O=C(/C=C/c1cccc(F)c1)c1cccc(OCCCCOc2cccc(C(=O)/C=C/c3cccc(F)c3)c2)c1", "growth": "99.1% (inactive)"},
      {"smiles": "O=S(=O)(NCCCNc1nccc(-c2[nH]c(-c3ccccc3)nc2-c2ccc(F)c(O)c2)n1)c1ccc(C(F)(F)F)cc1", "growth": "136% (inactive)"},
      {"smiles": "O=C(CCCCCCNC(=O)C(O)(O)C(F)(F)F)Nc1ncc(-c2ccccc2)s1", "growth": "-0.912% (active)"},
      {"smiles": "CN(C)c1ccc(/C=N/Nc2nc(N/N=C/c3ccc(N(C)C)cc3)nc(N3CCCCC3)n2)cc1", "growth": "96.1% (inactive)"},
      {"smiles": "NC1[C@H]2CN(c3cnc(C(=O)Nc4cc(F)cc5cccnc45)cn3)C[C@@H]12", "note": "(some centres undefined)", "growth": "77.3% (inactive)"},
      {"smiles": "Clc1cccc(/C=N/Nc2nc(N/N=C/c3cccc(Cl)c3)nc(N3CCCCC3)n2)c1", "growth": "110% (inactive)"},
      {"smiles": "CC(Nc1ncnc2ccc(-c3cnc4cnccn34)cc12)c1ccccc1", "note": "(centres undefined)", "growth": "68.2% (inactive)"},
      {"smiles": "CN1CCN(c2ccc(Nc3nc(NCCNC(=O)c4ccccc4)c4sccc4n3)cc2)CC1", "growth": "84.1% (inactive)"},
      {"smiles": "O=C(CSc1nc2ccccc2c(=O)n1-c1ccccc1)N/N=C/c1ccc(Oc2ccc(Cl)cc2)cc1", "growth": "81.5% (inactive)"}
    ]}
  ]
}
